Drawing on PubChem BioAssay (EPA / NIEHS), this text covers AC50 and outcome for 13 compounds.

Inconclusive results are not listed. Activity calls are given as the source filed them. The calls were made as follows: active = hit-call score of the fitted dose curve at least 0.9, where 1 is the maximum; inconclusive = response in the unintended direction; inactive = score below 0.9.

This test deals with guinea pig Opioid, Kappa 1 Receptor (OpiateK), OPRK1 (gene 100135587) (UniProt P41144). As to the kind of experiment: NVS_GPCR_gOpiateK: NovaScreen (NVS) G Protein-Coupled Receptor Assay for guinea pig Opioid, Kappa 1 Receptor (OpiateK) (AID 2283252).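 Also: active means reduced radioligand binding relative to DMSO.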 As for the experimental part: NVS_GPCR_gOpiateK is a biochemical, single-readout assay that uses extracted gene-proteins from Guinea pig cerebellar membranes in a tissue-based cell-free assay. Measurements were taken 2 hours after chemical dosing in a 48-well plate.NVS_GPCR_gOpiateK is one of one assay component(s) measured or calculated from the NVS_GPCR_gOpiateK assay. It is designed to make measurements of radioligand binding, a form of binding reporter, as detected with scintillation counting signals by Filter-based radiodetection technology.Data from the assay component NVS_GPCR_gOpiateK was analyzed into 1 assay endpoint. This assay endpoint, NVS_GPCR_gOpiateK, was analyzed in the positive analysis fitting direction relative to DMSO as the negative control and baseline of activity. Using a type of binding reporter, loss-of-signal activity can be used to understand changes in the binding as they relate to the gene Oprk1. Furthermore, this assay endpoint can be referred to as a primary readout, because the performed assay has only produced 1 assay endpoint. To generalize the intended target to other relatable targets, this assay endpoint is annotated to the gpcr intended target family, where the subfamily is rhodopsin-like receptor.
guinea pig Opioid, Kappa 1 Receptor (OpiateK), OPRK1 (gene 100135587), sequence (P41144 whole entry, looked up): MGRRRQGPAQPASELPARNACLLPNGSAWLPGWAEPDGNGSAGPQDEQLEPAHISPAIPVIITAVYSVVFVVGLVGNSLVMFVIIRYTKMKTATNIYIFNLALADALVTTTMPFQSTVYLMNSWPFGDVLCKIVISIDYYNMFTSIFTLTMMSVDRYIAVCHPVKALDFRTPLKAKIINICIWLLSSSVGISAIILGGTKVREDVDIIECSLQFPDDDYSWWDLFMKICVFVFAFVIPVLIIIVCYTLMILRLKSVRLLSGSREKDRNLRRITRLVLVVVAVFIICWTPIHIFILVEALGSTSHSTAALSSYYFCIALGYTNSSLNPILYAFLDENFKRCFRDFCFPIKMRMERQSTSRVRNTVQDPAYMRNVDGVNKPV
Binding assays used specific radioligands (tritiated, iodinated) with non-radioactive competitive displacement ligands in agonist or antagonist protocols (as indicated) and various reference compounds and inhibitors to titrate specific binding to receptors and transporters. Most enzyme assays (CYPs, kinases, phosphatases, proteases, HDACs) used recombinant protein and specific substrates (fluorescence mostly, some colorimetric and radioactive) and inhibitors, followed by a biochemical separation of substrate and product. All assays for the biochemical HTS were initially run in duplicate at a single concentration (10 uM for CYP450 assays and 25 uM for all others). […] Each assay was run with positive and negative controls, and concurrent controls on every plate. The follow-up (secondary) screen tested active chemical-pairs in concentration series, as well as a few additional assays not tested in the primary screen, some selected negative inactives, and several cases re-run in the concentration series for confirmatory purposes.
For the compound `Nc1ccc(Nc2ccccc2)cc1`, the AC50 is 20.6 µM (active). Regarding `CN(C)c1ccc(N=NS(=O)(=O)O)cc1`, the AC50 is 8.61 µM (active). In the case of `COCCOc1cc2cc(C(=O)NC3CCN(C(C)C)CC3)n(CC(=O)Nc3ccc(Cl)cn3)c2cn1`, the outcome was inactive. As for `CCn1nc(Cc2ccccc2)cc1C1CCN(C[C@H]2C[C@H](N(C)[C@@H](C(=O)O)C(C)C)C[C@@H]2c2cccc(F)c2)CC1`, the half-maximal activity concentration (AC50) was 8.5 µM (active). As for `O=c1[nH]c2ccc(S(=O)CCN3CCC(Cc4ccc(F)cc4)CC3)cc2o1` (stereo not drawn), the compound was called inactive. Take `Cc1[nH]cnc1C[C@H]1CCc2c(C)c3ccccc3n2C1=O`: the compound was classed as inactive.

On to `CCCN(C1CCN(C(=O)C2CCNCC2)CC1)[C@@H]1CCc2ccc(OC)cc2C1`, for which the AC50 was 7.41 µM (active). For the compound `O=C(O)CC(O)C(=O)O` (stereo not drawn), the outcome was inactive. Regarding `Cc1c(-c2cccnc2)c2ccccc2n1CCCCC(=O)O`, the AC50 is 14.7 µM (active). Take `Cn1c(=O)cc(Oc2ccc(F)cc2F)c2cnc(NCC(C)(C)O)nc21`: the compound was classed as inactive. Consider `CNS(=O)(=O)c1cc(C(=O)N2CCC(CCN3C4CCC3CC(n3c(C)nc5ccccc53)C4)(c3cccc(F)c3)CC2)c(Cl)cc1F` (stereo not drawn), for which the AC50 was 0.935 µM (active). Same read-out and setting: for `On1ccccc1=S` the value was 10.4 µM (active); for `CC[C@H]1CC[C@H](NCc2cc3c(cc2OC)[C@H]2C[C@H]2C(=O)N3C)[C@H](c2ccccc2)N1`, 2.02 µM (active).

By AC50 is commonly meant the midpoint of the concentration-response curve, whichever way the signal moves.
